# Screening results: PubChem BioAssay, National Center for Advancing Translational Sciences (NCATS)
# Pol kappa inh = inhibitors of human DNA polymerase kappa | 400,000 tested, 0.53% active | purified Pol kappa, fluorescent DNA synthesis assay, 10 min | AID 588579 | Q9UBT6 | Potency, µM (titrated, usually from 107 µM), for inactives: at the highest dose activity, negative = inhibition, actives largely listed as inhibitors; also: % is scaled to controls: 0 for no effect and ±100 for the full control effect
#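 Fluorescent qHTS in 1536-well format: enzyme (10 nM) and compound sat 15 min at room temperature before 50 nM substrate (final) was added. Signal taken at 0 and 10 min; no-enzyme buffer wells were negative controls.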
# POLB inh = blocks human DNA polymerase beta activity. P06746. Pol beta primer extension/strand displacement, fluorescence kinetic. Potency, µM (doses to about 114 µM), without a hit: at the top dose activity change, negative = inhibition, usual class: inhibitors. 340,000 tested, 1.3% active; also: % is scaled to controls: 0 for no effect and ±100 for the full control effect
#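 Values derive from four-parameter Hill fits of normalized kinetic data: reads at 0 and 10 min following addition of 50 nM substrate to 10 nM Pol beta preincubated 15 min with compound.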
# Pol iota inh = DNA polymerase iota (human) inhibition. Pol iota fluorescent replication assay, 10 min. Potency, µM (series often up to 115 µM), without a hit: at the top dose activity, negative = inhibition, usual class: inhibitors. 390,000 tested, 1% active
#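 Fluorescent replication assay read twice, at 0 min and 10 min after adding 50 nM (final) substrate. Enzyme (10 nM) and compounds were first incubated 15 min at room temperature; enzyme-free buffer wells were negative controls.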
# POLH inh = DNA polymerase eta (human) inhibition; AID 588591; recombinant Pol eta, fluorescent DNA replication assay; 390,000 tested, 1.2% active; Q9Y253; Potency, µM (titrated, usually from 114 µM), for inactives: top-dose activity change, negative = inhibition, usual class: inhibitors; also: % is scaled to controls: 0 for no effect and ±100 for the full control effect
#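 Pol eta (10 nM) was preincubated with compounds for 15 min at room temperature, after which fluorescent replication substrate (50 nM final) was added to start the reaction. Fluorescence was read kinetically at 0 and 10 min.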
# WRN helicase inh = WRN helicase (human) inhibition | Q14191 | WRN helicase unwinding, fluorescent forked duplex, kinetic | Potency, µM (series often up to 114 µM), without a hit: at the highest dose activity change, negative = inhibition, most hits filed as inhibitors | 360,000 tested, 0.46% active | AID 651768; also: % is scaled to controls: 0 for no effect and ±100 for the full control effect; nearly all actives have a fitted effect of over 55% in size
#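 WRN at 20 nM final preincubated with compound 15 min at room temperature; reaction started with 100 nM fluorophore/quencher forked duplex oligonucleotide and 2 mM ATP final. Unwinding followed kinetically by red fluorescence (ex 525, em 598 nm).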
# FEN1 inh = blocks human flap endonuclease 1. P39748. Recombinant FEN1 flap cleavage, fluorescence, 15 min. Potency, µM (titrated, usually from 114 µM), for inactives: at the top dose activity change, negative = inhibition, hits mostly inhibitors. 390,000 tested, 0.35% active; also: % is scaled to controls: 0 for no effect and ±100 for the full control effect; nearly all actives have a fitted effect of over 65% in size
# Target sequence (P39748 whole entry, looked up): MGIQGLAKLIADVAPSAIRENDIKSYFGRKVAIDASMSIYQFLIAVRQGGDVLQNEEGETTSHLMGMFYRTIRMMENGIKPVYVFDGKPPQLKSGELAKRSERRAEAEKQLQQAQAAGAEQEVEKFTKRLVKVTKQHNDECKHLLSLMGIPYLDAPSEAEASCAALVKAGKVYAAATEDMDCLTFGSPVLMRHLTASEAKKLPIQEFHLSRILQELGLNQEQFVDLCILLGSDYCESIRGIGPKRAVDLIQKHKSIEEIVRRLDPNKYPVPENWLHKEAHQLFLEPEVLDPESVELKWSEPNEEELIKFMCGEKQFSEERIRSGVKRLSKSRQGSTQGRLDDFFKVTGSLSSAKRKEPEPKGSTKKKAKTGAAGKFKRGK
#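 Read-out was taken twice, immediately and after 15 min, following addition of 50 nM substrate to 10 nM FEN1 that had sat with test compound for 15 min at room temperature. Curves came from a four-parameter Hill model.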
# The depositor's hits bear a star; u = inconclusive; x = no result given; [ ] = another dose, or the depositor's remark. Shown are actives, neighbours in structure and some others; about 2.4% of the full set was active somewhere. Calls follow the shape of the dose curve; as a rule, active = well fitted curve in the direction sought with a large enough effect; inconclusive = small, poorly fitted or top-dose-only effect, or another doubt; inactive = no such curve, though single readings can be large; an effect the other way counts as inactive or inconclusive. Potency is read from the fitted curve at half-maximal effect.
SMILES,Pol kappa inh,POLB inh,Pol iota inh,POLH inh,WRN helicase inh,FEN1 inh
CCN1C(Br)=CCc2ccccc21,-0.1%,x,14.2%,x,x,12.3%
O=C(N/N=C/c1ccccc1Cl)c1nc2ccc([N+](=O)[O-])cc2c(=O)[nH]1,-0.1%,9.7%,10µM*,-8.7%,-2.9%,2.8%
C=C1CCN(C(Cc2ccccc2)C(=O)Nc2ccc(OC)cc2)S(=O)(=O)c2ccccc21 (configuration not stated),-12.6%,x,22.9%,x,x,-18.2%
CN(C)C(=O)COc1ccccc1C(=O)OCC(=O)Nc1ccc(Oc2ccc(Br)cc2)cc1,-12.6%,x,10.5%,x,x,-17.1%
O=C(O)c1ccc(Nc2nc(-c3ccc([N+](=O)[O-])cc3)nc3ccccc23)cc1,-12.1%,56.2µM*,u,u,-8.7%[11.6 µM],u
COc1ccc(C(=O)COC(=O)c2ccc3c(c2)NC(=O)CS3)c(OC)c1,u,x,39.8µM*,u,2.5%[11.6 µM],-3.8%
CCc1nn2c(=O)cc(COC(=O)c3ccc(NC(=O)c4cccs4)cc3)nc2s1,-4.1%[60.1 µM],8.7%,41.4%,-10.9%,x,0.4%
CCN(C(=O)COC(=O)c1ccc([N+](=O)[O-])o1)c1cccc2ccccc12,-17.8%,x,-19.9%,u,13.5%,28.2µM*
COC(=O)CCC(=O)OC1(C)C(=O)C=C2C=C(C3CC3)N(CCCOC(C)C)C=C2C1=O (configuration not stated),-33.4%,22.4%,u,89.1µM*,-3.0%[57.1 µM],-0.3%
Cc1ccc(NC(=O)CSc2sc3c(O)cc(=O)[nH]c3c2C#N)c(F)c1,-21.0%,-19.9%,u,56.2µM*,-11.2%[11.6 µM],-5.2%
C#CCOCCOCCOCCNc1nc(N2CCN(C(=O)C(Cc3ccc(O)cc3)n3cc(C(N)CC(C)C)nn3)CC2)nc(N2CCN(C(=O)C(Cc3cc4ccccc4[nH]3)n3cc(C(N)C(C)CC)nn3)CC2)n1 (configuration not stated),x,50.1µM*,x,x,x,x
CC(C)(C)c1nnc(N/N=C/c2ccc(Br)cc2)n(N)c1=O,-6.9%,2.5%,15.0%,-20.9%,-14.5%,8.5%
O=C(NCc1ccco1)C1CCN(C(=O)N2CCOc3ccccc32)CC1,1.5%,0.4%,17.3%,-10.3%,x,-2.4%
N=c1c(S(=O)(=O)c2ccccc2)cc2c(=O)n3ccccc3nc2n1Cc1ccco1,-15.3%,17.8µM*,u,u,0.6%[57.1 µM],-11.0%
COc1cccc(N2CC(O)=C(c3nc4ccccc4c(=O)[nH]3)C2=N)c1,-12.9%,22.8%,-9.1%,2.0%,-6.5%,-19.7%
Cc1cc(C)cc(N2CC(O)=C(c3nc4ccccc4c(=O)[nH]3)C2=N)c1,u,-27.1%,u,u,50.1µM*,u
Cn1nnnc1SCC1=C(C(=O)O)N2C(=O)[C@@H](NC(=O)[C@H](O)c3ccccc3)[C@H]2SC1,1.58µM*,10µM*,3.16µM*,1.26µM*,25.1µM*,u
O=S(=O)(c1cc(Br)c(Br)s1)N1CCN(c2ccccc2)CC1,-9.5%[60.1 µM],u,15.4%,-19.9%,x,9.3%
COc1ccc(Cn2c(C3CCCCC3)nc3c(c(=O)c4ccccc4n3C)c2=O)cc1,-2.5%,4.47µM*,18.3%,u,-12.1%,0.8%
COc1ccc(C2/C=C\CN(C(=O)CC(C)(C)C)C(C)C(=O)N2Cc2ccc(F)cc2)cc1 (configuration not stated),-0.1%,x,8.1%,x,x,1.8%
CCC(C)S(=O)(=O)c1oc(-c2cccs2)nc1S(=O)(=O)c1ccccc1 (configuration not stated),-31.0%,7.0%,u,-19.5%,x,2.0%
Cc1cccc(NC(=O)CN2C(=O)CCn3nc(-c4cccn4C)cc32)c1C,-14.2%[60.1 µM],5.3%,20.9%,-18.2%,x,12.4%
CC(=O)Nc1cccc(NC(=O)CSc2ccc(-c3ccco3)nn2)c1,u,25.1µM*,22.4µM*,17.8µM*,-23.5%,-11.7%
C=CCn1c(=O)n(C2OC(CO)C(O)C2O)c2nc(N)[nH]c(=O)c21 (configuration not stated),14.4%[60.1 µM],x,x,x,x,x
O=[N+]([O-])c1ccc(/C=C/c2cc(Cl)nc3ccccc23)cc1,-0.3%,x,4.5%,x,x,3.2%
SMILES,Pol kappa inh,POLB inh,Pol iota inh,POLH inh,WRN helicase inh,FEN1 inh
O=C(Nc1cccc(C(=O)Nc2ccc(S(=O)(=O)O)c3cc(S(=O)(=O)O)cc(S(=O)(=O)O)c23)c1)Nc1cccc(C(=O)Nc2ccc(S(=O)(=O)O)c3cc(S(=O)(=O)O)cc(S(=O)(=O)O)c23)c1,1.89µM*,2.38µM*,10µM*,1.78µM*,x,1µM*
Cc1c(NC(=O)/C(C#N)=C/c2ccc(-c3ccc(Cl)c(Cl)c3)o2)c(=O)n(-c2ccccc2)n1C,-2.4%,-23.5%,102.0%,-14.3%,-3.5%,-2.5%
N/C(=N\OC(=O)Cc1cccs1)c1ccccc1,-26.7%,-13.7%,3.7%,15.8µM*,-25.3%,-19.0%
Cc1ccccc1NC(=O)CSc1nnc(-c2ccco2)n1N,3.6%,x,43.3%,-13.4%,-11.8%,-0.9%
Cc1sc(N)nc1-c1cccc([N+](=O)[O-])c1,-19.3%,x,-0.7%,x,x,-12.3%
C#CCN1C(=O)S/C(=C/C=C/c2ccc(N(C)C)cc2)C1=O,-18.7%,1.5%,79.4µM*,-18.6%,35.5µM*,u
COc1cc(/C=C2\SC(=S)N(NC(=O)c3cccnc3)C2=O)ccc1O,u,u,15.8µM*,u,50.1µM*,-32.4%
COCCCNC(=O)CSc1ccsc1[N+](=O)[O-],u,-23.0%,u,44.7µM*,-4.5%[11.6 µM],11.7%
CN(C)CC(CCC(CN(C)C)C(=O)c1ccccc1)C(=O)c1ccccc1 (configuration not stated),-3.3%,0.3%,22.4µM*,-5.4%,u,-12.9%
CC1(OC(=O)CCc2ccccc2)C(=O)C=C2C=C(c3ccsc3)OC=C2C1=O (configuration not stated),x,44.7µM*,x,x,x,x
COC(=O)c1nc(NC(=O)C(C)(C)C)n[nH]1,-8.2%,0.8%,79.4µM*,1.8%,10.3%,-16.4%
C/C(CC(C)C)=N\Nc1ccc(S(N)(=O)=O)cc1[N+](=O)[O-],-8.2%,23.7%,36.4%,-17.3%,-6.1%,-15.9%
CCOC(=O)CSc1nc2cc(OC)c(OC)cc2cc1C#N,-10.7%,x,21.3%,x,x,-8.2%
CC1(C)NC(=O)N(CN2C(=O)NC(C)(C)C2=O)C1=O,1.6%,79.4µM*,-3.5%,-7.7%,4.6%,-1.7%
C=CCn1c(SCc2nc3sc(C(=O)O)c(C)c3c(=O)[nH]2)nnc1-c1ccc(F)cc1,-16.9%,8.2%,-10.7%,u,-13.0%,-9.0%
Cc1ccc(NC(=O)CS(=O)CC(=O)NC(C)CCc2ccco2)cc1Cl (configuration not stated),-28.5%,31.6µM*,-38.7%,u,-13.9%,3.3%
O=C(Cc1cccc(F)c1)NO,0.6%,x,31.7%,x,x,8.1%
Cc1[nH]n(-c2ccccc2)c(=O)c1C(C[N+](=O)[O-])c1ccc(Br)cc1 (configuration not stated),-16.8%,23.2%,-42.2%,-9.4%,u,-17.1%
